This passage reports growth results from PubChem BioAssay (NCI).

Molecules are shown by their SMILES. About 83,000 compounds went through this panel and 20% of them were active in at least one assay; those are over-represented in the sample as a whole.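 A percent growth of 40 corresponds to 60% growth inhibition; 0 means no net growth; -100 means all cells died. Active threshold: below 10.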 Active and inactive are the calls of the source.

Test systems include SK-MEL-2 melanoma; EKVX NSCLC; SN12C renal; UO-31 renal; TK-10 renal; ACHN renal; CAKI-1 renal; A498 renal; CCRF-CEM leukemia; SR leukemia; RPMI-8226 leukemia; OVCAR-8 ovarian; OVCAR-5 ovarian; OVCAR-4 ovarian; SK-OV-3 ovarian; IGROV1 ovarian; OVCAR-3 ovarian; HS 578T breast; NCI/ADR-RES ovarian; MOLT-4 leukemia.
What all share (experiment): NCI-60 one-dose screen, 48 h (100 = growth as untreated, 0 = no growth, -100 = all killed)
Holding throughout (details): 10 µM unless noted

`COc1ccc(/C(C)=N/NC(=O)c2ccc(S(C)(=O)=O)cc2)cc1OC`: the growth with SK-MEL-2 melanoma was 101% (inactive); in the assay with EKVX NSCLC it was 96.3% (inactive); with SN12C renal, 100% (inactive); with UO-31 renal, 91.9% (inactive); in the assay with TK-10 renal, 102% (inactive); with ACHN renal it was 108% (inactive). Also, the growth in the assay on CAKI-1 renal is 91.6% (inactive); in the assay on A498 renal, 94.1% (inactive); in the assay on CCRF-CEM leukemia it was 115% (inactive); in the assay with SR leukemia, 97.6% (inactive); with RPMI-8226 leukemia it was 130% (inactive); in the assay on OVCAR-8 ovarian it was 110% (inactive). Moreover, the growth with OVCAR-5 ovarian was 106% (inactive); with OVCAR-4 ovarian, 97.7% (inactive); in the assay on SK-OV-3 ovarian, 88.4% (inactive); in the assay with IGROV1 ovarian, 109% (inactive); in the assay with OVCAR-3 ovarian, 113% (inactive); in the assay on HS 578T breast it was 100% (inactive). Further, the growth in the assay on NCI/ADR-RES ovarian is 113% (inactive).

As to `COC(=O)c1ccc2c(c1)nc(-c1cc3ccccc3[nH]c1=O)n2-c1cc(C(C)(C)C)[nH]n1`, the growth with SK-MEL-2 melanoma was 55.9% (inactive); in the assay with EKVX NSCLC it was 85.6% (inactive); in the assay on SN12C renal, 57.3% (inactive); in the assay with UO-31 renal, 29.1% (inactive); in the assay on TK-10 renal it was 113% (inactive); in the assay with ACHN renal it was 78.5% (inactive). The growth was 67.9% (inactive) in the assay with CAKI-1 renal; 59.6% (inactive) in the assay on A498 renal; 30.3% (inactive) in the assay on CCRF-CEM leukemia; 18.1% (inactive) with MOLT-4 leukemia; 22% (inactive) in the assay with RPMI-8226 leukemia; 54% (inactive) with OVCAR-8 ovarian. Also, the growth with OVCAR-5 ovarian is 96.6% (inactive); in the assay with OVCAR-4 ovarian, 86.7% (inactive); with SK-OV-3 ovarian, 105% (inactive); in the assay with IGROV1 ovarian, 44.7% (inactive); in the assay on OVCAR-3 ovarian it was 94.5% (inactive); with HS 578T breast it was 39.3% (inactive). Besides, in the assay with NCI/ADR-RES ovarian, the growth was 2.6% (active).

In the case of `COc1ccc(/C=C/c2nc(NCCCN(C)C)c3ccccc3n2)cc1`, the growth was -50.9% (active) in the assay on SK-MEL-2 melanoma; 64.3% (inactive) with EKVX NSCLC; 86.7% (inactive) in the assay on SN12C renal; 81.9% (inactive) in the assay on UO-31 renal; 89.3% (inactive) in the assay with TK-10 renal; 122% (inactive) in the assay on ACHN renal. Further, the growth with CAKI-1 renal is 87.7% (inactive); with A498 renal, 93.6% (inactive); in the assay with CCRF-CEM leukemia it was -44.9% (active); in the assay on MOLT-4 leukemia, -46% (active); in the assay on RPMI-8226 leukemia it was 0.379% (active); in the assay on OVCAR-8 ovarian, 79.8% (inactive). In addition, the growth was 76.9% (inactive) in the assay on OVCAR-5 ovarian; 62.9% (inactive) in the assay with OVCAR-4 ovarian; 121% (inactive) in the assay on SK-OV-3 ovarian; 49.9% (inactive) in the assay with IGROV1 ovarian; 79.4% (inactive) in the assay with OVCAR-3 ovarian; 90.5% (inactive) in the assay with HS 578T breast. Further, in the assay with NCI/ADR-RES ovarian, the growth is 87.9% (inactive).

As to `CN(C)CCCN1c2ccccc2CCc2ccccc21`, the growth is 105% (inactive) in the assay on SK-MEL-2 melanoma; 107% (inactive) in the assay with EKVX NSCLC; 80.1% (inactive) in the assay with SN12C renal; 83.2% (inactive) in the assay with UO-31 renal; 93.3% (inactive) in the assay with TK-10 renal; 91.4% (inactive) with ACHN renal. In addition, the growth in the assay on CAKI-1 renal was 84.6% (inactive); in the assay on A498 renal, 124% (inactive); with CCRF-CEM leukemia, 97.6% (inactive); in the assay on MOLT-4 leukemia, 83.7% (inactive); in the assay on RPMI-8226 leukemia, 99.4% (inactive); with OVCAR-8 ovarian, 97.4% (inactive). The growth with OVCAR-5 ovarian is 103% (inactive); with OVCAR-4 ovarian, 68.7% (inactive); with SK-OV-3 ovarian, 94.1% (inactive); with IGROV1 ovarian, 94.8% (inactive); with OVCAR-3 ovarian it was 116% (inactive); with HS 578T breast, 103% (inactive). In addition, the growth in the assay on NCI/ADR-RES ovarian is 107% (inactive).

Turning to `COc1cc(C2CC(c3ccc(Cl)cc3)=NN2C(C)=O)ccc1Oc1nc2c(c(=O)n(C)c(=O)n2C)n1C` (centres undefined), the growth was 105% (inactive) with SK-MEL-2 melanoma; 83.6% (inactive) in the assay with EKVX NSCLC; 50.3% (inactive) in the assay with SN12C renal; 76.3% (inactive) in the assay on UO-31 renal; 110% (inactive) in the assay on TK-10 renal; 87.2% (inactive) in the assay with ACHN renal. In addition, the growth in the assay on CAKI-1 renal is 81.5% (inactive); with A498 renal, 77.4% (inactive); in the assay with CCRF-CEM leukemia, 80.5% (inactive); in the assay on SR leukemia, 78.5% (inactive); in the assay on RPMI-8226 leukemia, 72.1% (inactive); in the assay with OVCAR-8 ovarian, 92.2% (inactive). Besides, the growth in the assay on OVCAR-5 ovarian was 108% (inactive); in the assay with OVCAR-4 ovarian, 67.9% (inactive); in the assay with SK-OV-3 ovarian it was 112% (inactive); in the assay on IGROV1 ovarian, 82.3% (inactive); in the assay with OVCAR-3 ovarian, 102% (inactive); with HS 578T breast, 80.5% (inactive). Further, in the assay on NCI/ADR-RES ovarian, the growth is 61.6% (inactive).

For `NC(N)=N/N=C/c1ccc(Cl)cc1`, the growth with SK-MEL-2 melanoma was 95.9% (inactive); in the assay on EKVX NSCLC, 64.2% (inactive); in the assay with SN12C renal it was 94.9% (inactive); in the assay with UO-31 renal, 73.3% (inactive); in the assay with TK-10 renal, 84.9% (inactive); with ACHN renal, 91.8% (inactive). Also, the growth was 34% (inactive) with CAKI-1 renal; 68.2% (inactive) in the assay on A498 renal; 71% (inactive) with CCRF-CEM leukemia; 53.9% (inactive) with MOLT-4 leukemia; 88.3% (inactive) in the assay with OVCAR-8 ovarian; 89.6% (inactive) with OVCAR-5 ovarian. In addition, the growth is 76.5% (inactive) with SK-OV-3 ovarian, 97.6% (inactive) in the assay with IGROV1 ovarian, 56.8% (inactive) in the assay on OVCAR-3 ovarian and 75.4% (inactive) with HS 578T breast.

For the molecule `COc1ccc(CC2c3cc(OC)c(OC)cc3CC[N+]2(C)CCC(=O)OCCCCCOC(=O)CC[N+]2(C)CCc3cc(OC)c(OC)cc3C2Cc2ccc(OC)c(OC)c2)cc1OC` (centres undefined), the growth in the assay on SK-MEL-2 melanoma was 98.7% (inactive); in the assay on EKVX NSCLC, 101% (inactive); in the assay with SN12C renal, 81.2% (inactive); in the assay with UO-31 renal it was 66.2% (inactive); with TK-10 renal, 124% (inactive); with ACHN renal, 97.1% (inactive). Moreover, the growth with CAKI-1 renal is 87.4% (inactive); in the assay on A498 renal it was 66% (inactive); in the assay with CCRF-CEM leukemia it was 94.1% (inactive); in the assay on MOLT-4 leukemia, 80.4% (inactive); in the assay on RPMI-8226 leukemia, 96.3% (inactive); with OVCAR-8 ovarian, 96.5% (inactive). Moreover, the growth was 103% (inactive) with OVCAR-5 ovarian; 89.8% (inactive) in the assay with OVCAR-4 ovarian; 110% (inactive) with SK-OV-3 ovarian; 102% (inactive) with IGROV1 ovarian; 95.9% (inactive) in the assay on OVCAR-3 ovarian; 93.4% (inactive) with HS 578T breast. In addition, the growth in the assay with NCI/ADR-RES ovarian is 78.1% (inactive).

Take `C[C@@H]1CC2C3CCC4=CC(=O)C=C[C@]4(C)[C@@]3(Cl)[C@@H](O)C[C@]2(C)[C@@]1(OC(=O)c1ccco1)C(=O)CCl` (some centres undefined): the growth was 76.6% (inactive) in the assay on SK-MEL-2 melanoma; 61.5% (inactive) in the assay on EKVX NSCLC; 35.4% (inactive) in the assay with SN12C renal; 30.5% (inactive) in the assay on UO-31 renal; 95.6% (inactive) with TK-10 renal; 82.4% (inactive) with ACHN renal. The growth is 62.2% (inactive) in the assay on CAKI-1 renal; 99% (inactive) in the assay on A498 renal; 30% (inactive) in the assay with CCRF-CEM leukemia; 54.6% (inactive) in the assay with SR leukemia; 55.9% (inactive) in the assay on RPMI-8226 leukemia; 53% (inactive) in the assay on OVCAR-8 ovarian. Besides, the growth in the assay with OVCAR-5 ovarian is 83.1% (inactive); in the assay with OVCAR-4 ovarian it was 67.7% (inactive); in the assay with SK-OV-3 ovarian, 54.1% (inactive); in the assay with IGROV1 ovarian it was 76.3% (inactive); in the assay on OVCAR-3 ovarian, 89.3% (inactive); in the assay with HS 578T breast, 67.2% (inactive). Also, in the assay with NCI/ADR-RES ovarian, the growth is 39.9% (inactive).
